Results published in PubChem BioAssay AID463173 (ICCB-Longwood Screening Facility, Harvard Medical School, 2010).
About 1,700 (3.3%) of roughly 52,000 compounds were called active. Cut-off read from the data, not from the text of the source: active = survival mostly below about 52% (no sharp cut-off); inactive = mostly above about 56%. Only a selection was taken, and actives are over-represented in it overall.

Each compound was assayed on Wild type (assay: growth inhibition of S. aureus wild type versus tarO mutant, primary screen, teichoic acid synthesis inhibitors, RN4220, OD600 (AID 463173)). Conditions: S. aureus RN4220 wild type/DeltatarO growth, OD600, 18 h, stronger effect = lower value, screened at 18.75 µg/mL (by protocol).

Structure (SMILES) | survival
Cc1cccc(CNC(=O)CCCN2C(=O)CCn3nc(-c4cn(C)c5ccccc45)cc32)c1 | -6% (active)
COCCn1c(SCC(=O)c2c(C)[nH]c3ccccc23)nc2cc(C(=O)NC(C)C)ccc2c1=O | 74% (inactive)
CCc1cccc(C)c1NC(=O)CN1CCCN(Cc2ccccc2Cl)S1(=O)=O | 14% (active)
CCOc1ccccc1-c1nc(=S)[nH][nH]1 | 110% (inactive)
COC(=O)c1c(C)oc2c1cc(NS(=O)(=O)c1c(C)cc(C)cc1C)c1ccccc12 | 25% (active)
CCOc1ccccc1CNC(=O)CN1C(=O)c2cccnc2Oc2ccc(C)cc21 | 136% (inactive)
CCOC(=O)c1cccc(NC(=O)NCc2cccn2Cc2ccccc2)c1 | 123% (inactive)
Cc1ccccc1CSc1nc2cc(C(=O)NC3CCCC3)ccc2c(=O)n1Cc1ccccc1 | 94% (inactive)
O=C(CSc1nc2ncccc2o1)Nc1ccc(Cl)cc1F | 81% (inactive)
CCc1ccc2ncc3c(-c4ccc(C)cc4)nn(CC(=O)Nc4ccc(C)cc4)c3c2c1 | 47% (inactive)
COC(=O)c1ccc(Cl)cc1NC(=O)NC(C)c1c(-n2cccc2)sc(C)c1C (centres undefined) | 12% (active)
COc1ccc(CNC(=O)C(C(C)C)N2Cc3ccccc3C2=O)cc1 (centres undefined) | -6% (active)
COc1cccc2cc(-c3nc4ccc(C)cc4[nH]3)c(=O)oc12 | 73% (inactive)
Cc1cc(C)cc(NC(=O)Cn2nnc(C(=O)NCCc3ccccc3)c2N)c1 | 93% (inactive)
O=S1(=O)c2ccccc2N(Cc2ccc(Cl)cc2)c2ccccc21 | 129% (inactive)
CCCC(C)C(=O)Nc1nnc(C(F)(F)F)s1 (centres undefined) | 100% (inactive)
CC(C)CC(NC(=O)C1CCCCC1)C(=O)Nc1cccc(C(F)(F)F)c1 (centres undefined) | 64% (inactive)
CC1=C(C(=O)Nc2cccc(C(F)(F)F)c2)C2(CCN(C(C)C)CC2)OC1=O | 91% (inactive)
CCOc1ccc(-c2cc3nc(C4CCN(C(=O)OC(C)(C)C)CC4)c(C(=O)Nc4c(C)cccc4C)cn3n2)cc1 | 86% (inactive)
Cc1ccc(N(C)C(=O)C2CCCN(c3ncnc4c3nc3n4CCCCC3)C2)cc1C (centres undefined) | 127% (inactive)
CC1=C(C(=O)OCC2CCCCC2)C(c2cccc(Cl)c2Cl)CC(=O)N1 (centres undefined) | 76% (inactive)
CCC(C)NC(=O)c1cccc(NC(=O)c2nsc3ccccc23)c1 (centres undefined) | 76% (inactive)
C=CCc1ccccc1OCC(O)CN1CCN(c2ccccc2)CC1 (centres undefined) | 54% (inactive)
Cc1cccc(C(=O)Nc2cccc(OCc3cc(=O)n4c(C)csc4n3)c2)c1 | 79% (inactive)
CC(C)CCSc1nnc2n(-c3ccccc3)c(=O)c3c4c(sc3n12)CC(C)CC4 (centres undefined) | 76% (inactive)
Oc1ccc(-c2nc(-c3ccccc3)c(-c3ccc(Br)cc3)[nH]2)cc1 | -2% (active)
Cc1oc2ccc(O)c(CN3CCN(C)CC3)c2c1C(=O)Nc1cccc(C(F)(F)F)c1 | 92% (inactive)

Structure (SMILES) | survival
Cc1cccc(CNC(=O)c2ccc(N3Cc4ccccc4Oc4ncccc43)s2)c1 | 69% (inactive)
CCc1ccc(Sc2cc(C(=O)NCCCN3CCC(C)CC3)c3ccccc3n2)cc1 | 68% (inactive)
CC1CCCCN1CCCNC(=O)c1[nH]c2ccccc2c1Sc1ccc(Cl)cc1 (centres undefined) | -1% (active)
O=C(Cn1c(=O)n(CC2CCCO2)c(=O)c2ccccc21)Nc1cccc(Cl)c1 (centres undefined) | 82% (inactive)
Oc1ccccc1-c1nc(/C=C/c2ccc(F)cc2)nn1-c1ccccc1 | 34% (inactive)
Cc1cc(C)cc(N2C(=O)N(Cc3cc(=O)n4ccccc4n3)c3ccccc3S2(=O)=O)c1 | 127% (inactive)
COc1ccccc1CCNC(=O)c1cccn1-c1nnc(N2CCCCC2)s1 | 87% (inactive)
COc1ccccc1OCCn1c(COc2cc(C)ccc2C)nc2ccccc21 | 87% (inactive)
Cc1ccc(C(=O)CSc2nc3cc(C(=O)NC4CCCC4)ccc3c(=O)n2CC2CCCO2)cc1 (centres undefined) | 75% (inactive)
Cc1cccc(OCC(=O)N(Cc2ccccc2)c2ccccn2)c1 | 87% (inactive)
Cc1cc2ncn(CCCCOc3ccccc3)c2cc1C | 20% (active)
CCOC(=O)c1c(NC(=O)c2ccc(C)cc2)sc2c1CCCCC2 | -1% (active)
CCCCSCCCNC(=O)c1cc(-c2cccnc2)nc2ccc(S(=O)(=O)N3CCC(C)CC3)cc12 | 89% (inactive)
N#Cc1c(-n2ncnc2-c2ccc(F)cc2)sc2c1CCCCC2 | -2% (active)
Cc1ccc(F)cc1NC(=O)CCc1c(C)nn(-c2ccc(N3CCOCC3)nn2)c1C | 113% (inactive)
COc1ccc(-c2nc3ccccc3n3c(-c4ccc(OC)cc4)c4c(=O)n(C)c(=O)n(C)c4c23)cc1 | 75% (inactive)
O=C(Nc1nnc(S(=O)(=O)N2CCCc3ccccc32)s1)c1ccc(Cl)cc1 | 19% (inactive)
CC(=O)NC(C)c1nc2ccccc2n1Cc1ccccc1Cl (centres undefined) | 91% (inactive)
CCOC(=O)N1CCC(NC(=O)c2cnn(-c3ccc(F)cc3F)c2C2CCN(C(=O)OC(C)(C)C)CC2)CC1 | 82% (inactive)
COc1ccc(S(=O)(=O)c2c(Nc3c(C)cccc3C)sc(C(=O)c3ccc4c(c3)OCO4)c2N)cc1 | 74% (inactive)
CCOCCCNC(=O)C(c1ccccc1)N(Cc1ccc2c(c1)OCO2)C(=O)c1ccc(NC(C)=O)cc1 (centres undefined) | 70% (inactive)
Cc1ccc2occ(-c3cc(-c4ccc(F)cc4)nc4c3COc3ccc(F)cc3-4)c(=O)c2c1 | 76% (inactive)
O=C(CSc1ccc(-c2ccc(F)cc2)nn1)N1CCOCC1 | 112% (inactive)
CCCCOc1ccc(C(=O)NCCS(=O)(=O)N2CCN(c3ccc(F)cc3)CC2)cc1 | 65% (inactive)
CC(=O)Nc1ccc(C(=O)N2CC(C)OC(C)C2)cc1 (centres undefined) | 133% (inactive)
O=C(CSc1nc2ccccc2c(=O)n1Cc1ccco1)Nc1ccccc1 | 106% (inactive)
COc1ccc(NC(=O)c2oc3ccccc3c2NC(=O)c2cc(C)cc(C)c2)c(OC)c1 | 79% (inactive)
